Assay outcomes from PubChem.
Most compounds without a hit are left out; they make up all but 2.7% or so of the library.
S2 tox = Viability Counterscreen for Primary qHTS for Inhibitors of ATXN expression; S2 cells (HEK-293 line with an ATXN2-luciferase reporter) viability, CellTiter-Fluor protease fluorescence, 24 h; Potency, µM (series often up to 56.7 µM), most hits filed as cytotoxic; 400,000 tested, 0.49% active; further: nearly all actives have a fitted effect of over 40% in size
12-LOX inh = Primary qHTS assay for inhibitors of human arachidonate 12S-lipoxygenase (ALOX12): Round 2; Potency, µM (series often up to 108 µM), inactives show at the top dose activity change, negative = inhibition, actives largely listed as inhibitors; purified 12hLO, xylenol orange hydroperoxide absorbance; 580,000 tested, 1.1% active; AID 1671190, 2021; further: on the % scale 0 is the no-effect control and ±100 the full control effect
Target sequence (P18054 whole entry, looked up): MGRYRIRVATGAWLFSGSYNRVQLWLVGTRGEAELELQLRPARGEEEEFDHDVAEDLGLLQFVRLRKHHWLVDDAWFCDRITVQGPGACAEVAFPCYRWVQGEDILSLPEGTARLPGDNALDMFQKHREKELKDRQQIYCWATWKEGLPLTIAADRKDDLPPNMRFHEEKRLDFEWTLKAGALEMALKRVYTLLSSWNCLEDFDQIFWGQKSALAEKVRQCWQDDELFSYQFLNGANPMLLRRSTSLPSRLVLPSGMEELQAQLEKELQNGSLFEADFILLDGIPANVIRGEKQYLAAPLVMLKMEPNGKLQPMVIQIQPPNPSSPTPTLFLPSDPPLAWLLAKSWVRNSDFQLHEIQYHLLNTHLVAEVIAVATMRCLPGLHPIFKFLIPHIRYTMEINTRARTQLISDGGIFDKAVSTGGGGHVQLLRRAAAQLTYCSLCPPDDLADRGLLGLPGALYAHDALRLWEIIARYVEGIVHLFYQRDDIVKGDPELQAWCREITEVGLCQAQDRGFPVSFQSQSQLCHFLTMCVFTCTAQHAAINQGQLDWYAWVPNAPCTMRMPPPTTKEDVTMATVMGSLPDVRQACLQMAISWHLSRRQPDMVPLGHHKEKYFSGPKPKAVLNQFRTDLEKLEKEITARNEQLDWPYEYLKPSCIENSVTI
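Purified human 12hLO (150 nM final) in 25 mM Hepes, 0.01% Triton X-100, pH 7.0 was preincubated 15 min at room temperature with compound. Then 40 uM arachidonic acid was added, 30 min. Hydroperoxide was read by Fe-XO absorbance ratio 573/405 nm.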
TGFb SMAD3 inh = qHTS for Inhibitors of TGF-b; Potency, µM (titrated, usually from 46.1 µM), for inactives: at the top dose activity, negative = inhibition, usual class: inhibitors; HepG2 CAGA-GFP TGF-b/SMAD3 reporter, GFP fluorescence, 18 h; TGF-beta stimulated, 500 pg/mL final; 410,000 tested, 1.2% active; AID 588855, 2011; further: on the % scale 0 is the no-effect control and ±100 the full control effect; nearly all actives have a fitted effect of over 65% in size
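Using HEPG2 CAGA-GFP reporter cells at 1000 cells/well, we pinned test compounds, stimulated with recombinant TGF-beta (500 pg/mL final) and measured total well GFP after 18 h.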
HepG2 viability = qHTS for Inhibitors of TGF-b: Cytotox Counterscreen | HepG2 CAGA-GFP viability, ATP luminescence, 18 h | Potency, µM (series often up to 46.1 µM), for inactives: at the top dose activity change, negative = cytotoxicity, most hits filed as cytotoxic | 410,000 tested, 0.76% active
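HepG2 CAGA-GFP cells (1000/well, DMEM with 1% FBS) received compound, then TGF-beta at 500 pg/mL final, and were incubated 18 hours at 37 degrees C. Viability was read by CellTiter-Glo luminescence. Media-only wells were set as complete cell-killing and DMSO as no toxicity.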
ATXN2 expr inh = Primary qHTS for Inhibitors of ATXN expression. Potency, µM (series often up to 57 µM), for the others: at the top dose activity change, negative = inhibition, actives largely listed as inhibitors. HEK-293 ATXN2-luciferase reporter, luminescence, 24 h. 360,000 tested, 0.72% active; further: on the % scale 0 is the no-effect control and ±100 the full control effect; nearly all actives have a fitted effect of over 55% in size
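ATXN2-luciferase reporter cells (luciferase flanked by upstream and downstream ATXN2 gene portions) were treated 24 h at 37 °C with compounds at up to 57 uM. SteadyGlo luminescence gave expression; GF-AFC fluorescence gave viability.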
Starred values were filed as active, the others as inactive; i = inactive; u = inconclusive; x = no result given; [ ] = remark or other dose. The call rests on the fitted dose curve; in most records, active means well fitted curve in the direction sought with a large enough effect; inconclusive means small, poorly fitted or top-dose-only effect, or another doubt; inactive means no such curve, though single readings can be large; an effect the other way counts as inactive or inconclusive. Potency means the concentration at half of the fitted maximal effect.

SMILES	S2 tox	12-LOX inh	TGFb SMAD3 inh	HepG2 viability	ATXN2 expr inh
COc1ccc(Nc2ncc(C(=O)Nc3ccc(F)cc3F)c3ccccc23)cc1	u	u	13µM*	-35%	-20%
C=C(C(=O)c1ccccc1)C(C)C(=C)C(=O)c1ccccc1	25µM*	-2%	u	7.9µM*	28µM*
CCOc1ccc(N2CC(C(=O)Nc3cccc(S(=O)(=O)N4CCCCC4)c3)CC2=O)cc1 (stereo not given)	u	-5%	u	-4%	u
O=C(c1cc2cc(Cl)ccc2[nH]1)N1CCN(C(=O)c2ccco2)CC1	u	45µM*	u	-25%	x
O=C(Nc1ccc(Cl)c(S(=O)(=O)N2CCOCC2)c1)c1cn2ccccc2n1	i	-8%	-5%	-2%	4%
O=C(O)c1cccc(-n2cccc2/C=C2\NC(=O)N(Cc3ccc(F)cc3)C2=O)c1	i	40µM*	-6%	-5%	-10%
Cc1ccc(-c2nc3c(Cl)cc(C(F)(F)F)cn3c2Cc2ccccc2C(F)(F)F)cc1	i	u	x	x	16%
C[C@@H](NCc1cccc(Cl)c1)c1onc(-c2ccc(F)cc2)c1C(=O)O	x	28µM*	x	x	x
COc1ccc(C(=O)Nc2oc3ccccc3c(=O)c2-c2ccc3c(c2)OCO3)cc1	x	11%	x	x	x
O=C(Nc1ccc(F)cc1)C(Sc1ccccn1)c1ccccc1 (stereo not given)	x	9%	x	x	x
COc1ccc(CNC(=O)C(c2ccncc2)N(C(=O)Cc2cccs2)c2ccccc2)cc1 (stereo not given)	i	18%	0%	-4%	-3%
CS(=O)(=O)Nc1ccc(Cc2ccc(NS(C)(=O)=O)cc2)cc1	i	u	-17%	-18%	-9%
O=C(COc1cccnc1[N+](=O)[O-])c1ccc(Cl)s1	i	40µM*	-1%	-3%	8%
COc1cccc(NC(=O)CC2Nc3ccccc3NC2=O)c1 (stereo not given)	x	16µM*	x	x	x
CC(=O)c1c[nH]c2ccc(Br)cc12	x	-11%	x	x	x
COc1cccc(CN(C)Cc2c(O)ccc3ccccc23)c1	i	10µM*	-17%	-25%	8%
Cc1ccc(O)c(C(CC(=O)NC(C)C)c2ccccc2)c1 (stereo not given)	i	-8%	u	-41%	-31%
COC(=O)c1ccccc1Nc1ccccc1	u	-24%	0%	-2%	-5%
CC(C)C(CNC(=O)c1cc(-c2ccncc2)nc2ccccc12)N(C)C (stereo not given)	x	10%	x	x	x
COc1cccc(/C=N/N2C(=O)CSC2=S)c1O	i	35µM*	-19%	-4%	1%
COc1ccccc1NS(=O)(=O)c1cc(NC(=O)C(C)C)ccc1N1CCCCC1	i	-25%	-1%	-6%	-15%
O=C(/C=C1\NC2(CCCC2)Cc2ccccc21)C(=O)N/N=C/c1ccc(O)c(O)c1	u	35µM*	u	-23%	-31%
O=C(Nc1cccc(Nc2ncc(Br)c(NCCc3cnc[nH]3)n2)c1)N1CCCC1	x	-9%[57.4 µM]	x	x	19µM*
COc1cc(NS(=O)(=O)c2ccc(C)cc2)c2ncccc2c1	u	x	u	-26%	4.5µM*
COc1cc(OC)c(CN2CCC(Cc3ccccc3)CC2)cc1Br	u	1µM*	u	-39%	x
SMILES	S2 tox	12-LOX inh	TGFb SMAD3 inh	HepG2 viability	ATXN2 expr inh
COc1ccc(C(=O)/C=C/c2ccc(C(F)(F)F)cc2)cc1F	x	34%	x	x	x
Cc1ccc(/C=C2\C(=O)ON=C2c2ccccc2)o1	i	u	-2%	8%	-7%
O=C(NCc1cccnc1)/C(=C\c1ccc(-c2ccc(Cl)c(Cl)c2)o1)S(=O)(=O)c1ccccc1	x	-25%	4.5µM*	-103%	13µM*
COc1ccc(-c2nc3ccc(C)cn3c2Cc2ccccc2)cc1OC	28µM*	u	u	-43%	u
CC(Nc1nc(-c2ccccc2)nc2ccccc12)c1ccccc1 (stereo not given)	u	-10%	u	-28%	-6%
Clc1ccccc1C(c1nnnn1Cc1ccco1)N1CCN(Cc2ccco2)CC1 (stereo not given)	i	45µM*	-3%	13%	1%
Cc1c(-c2ccccc2)nc2ccccc2c1-c1ccccc1	x	-24%	x	x	x
NC(=O)N/N=C/c1c(O)ccc2oc3c(c12)CCCC3	i	-15%	10µM*	1%	u
CCn1cc[n+](C)c1P(c1ccccc1)c1ccccc1	i	40µM*	-11%	-20%	-18%
COc1ccccc1N(C)c1cc2c(c3c1ccn3C)C1CCC2O1 (stereo not given)	u	-29%	16µM*	-48%	-35%
COc1cccc(NC(=S)NCc2ccc3c(c2)cc(C)n3C)c1	i	u	5%	6%	x
CNC(C)c1cccs1 (stereo not given)	x	-22%	x	x	x
CC(NC(=O)c1cc(-c2ccco2)nc2ccccc12)C(=O)NCc1ccccc1 (stereo not given)	x	40µM*	x	x	x
Cc1nc(SCC(=O)Nc2cccc(Cl)c2)n[nH]1	i	360%	15%	2%	2%
O=C(O)c1ccc2c(=O)n3c(nc2c1)/C(=C/c1cccc(O)c1)CC3	i	7.9µM*	-6%	10%	6%
Cc1cc(=O)c(C(=O)N2CCN(S(=O)(=O)c3ccccc3C#N)CC2)nn1-c1ccccc1F	x	12%	x	x	x
C#CCCc1ccccc1/C=[N+](/C)[O-]	i	-18%	16µM*	-94%	-7%
Cc1ccc(C(=O)OCc2ccc(C#N)cc2)cc1C	x	-48%	x	x	x
CN1CCN(c2ccc(NC(=O)c3ccccc3F)nc2)CC1	x	-3%	x	x	x
CC(C)C[C@@H](COCc1cccc(C(F)(F)F)c1)N1CCN(C(=O)c2ccc(C(F)(F)F)cc2)CCC1=O	28µM*	u	x	x	u
Clc1ccc(CNC2CCN(Cc3ccccc3)CC2)cc1	i	8.9µM*	-25%	-49%	-22%
NC(CCc1ccccc1)c1csc(NC(=O)Nc2cccc(Cl)c2)n1 (stereo not given)	28µM*	u	u	16µM*	20µM*
CCN(CC)c1ccc(NC(=O)C2COc3ccc(OC)cc3C2)c(C)c1 (stereo not given)	u	-26%	8.9µM*	-34%	u
O=C(CN1C(=O)NC(c2ccc(Cl)cc2)C2=C1COC2=O)Nc1ccc(Br)cc1F (stereo not given)	x	4.5µM*	x	x	x
CCC(=O)N1CCN(c2ccc(NC(=O)c3cc4ccccc4o3)cc2Cl)CC1	u	0%	u	-34%	u
OC(c1cc(C(F)(F)F)nc2c(C(F)(F)F)cccc12)C1CCCCN1 (stereo not given)	x	u	u	-97%	u
